Results filed as inconclusive are left out. Active and inactive are the calls of the source. The calls were made as follows, unless noted: active = hit-call score of the fitted dose curve at least 0.9, where 1 is the maximum; inactive = score below 0.9.

Experiment [1] concerns the target human Peroxisome Proliferator-activated Receptor alpha (PPARa), PPARA (gene 5465) (UniProt Q07869). Description: ATG_PPARa_TRANS: Attagene TRANS-FACTORIAL HepG2 Assay for human Peroxisome Proliferator-activated Receptor alpha (PPARa) (AID 2283001; active = hit-call score of the fitted dose curve at least 0.9, where 1 is the maximum). In a few lines: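 Reporter transcripts quantified by RT-PCR plus capillary electrophoresis after 24 h treatment, fitted upward relative to DMSO. Cells: human HepG2 transiently carrying multiple GAL4-UAS reporter units driven by NR-Gal4 chimeras.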

Read-out in experiment [2]: Intercellular Adhesion Molecule 1 (ICAM1), ICAM1 (gene 3383)
Description: BSK_3C_ICAM1: BioMAP Diversity Plus: 3C Assay for Intercellular Adhesion Molecule 1 (ICAM1) Biomarker Activity (AID 2283003). Particulars: primary human endothelial cells (HUVEC); actives raise or lower the signal. In a few lines:
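Chemicals are dosed onto primary human umbilical vein endothelium (3C system). After 24 h, ICAM-1 is measured by ELISA, and responses are fitted bidirectionally relative to DMSO.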

The target of experiment [3] is Peroxisome proliferator-activated receptor gamma (Homo sapiens) (UniProt P37231). The experiment is described as follows: ATG_PPARg_TRANS: Attagene TRANS-FACTORIAL HepG2 Assay for human Peroxisome Proliferator-activated Receptor-gamma (PPARg) (AID 2283007; active = hit-call score of the fitted dose curve at least 0.9, where 1 is the maximum). The gist of the method: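 Multiplexed reporter transcription units in HepG2, 24 h dosing, reporter transcripts quantified by fluorescent RT-PCR and capillary electrophoresis. Increase over DMSO scored.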
Chain of Peroxisome proliferator-activated receptor gamma (Homo sapiens) (P37231 whole entry, looked up): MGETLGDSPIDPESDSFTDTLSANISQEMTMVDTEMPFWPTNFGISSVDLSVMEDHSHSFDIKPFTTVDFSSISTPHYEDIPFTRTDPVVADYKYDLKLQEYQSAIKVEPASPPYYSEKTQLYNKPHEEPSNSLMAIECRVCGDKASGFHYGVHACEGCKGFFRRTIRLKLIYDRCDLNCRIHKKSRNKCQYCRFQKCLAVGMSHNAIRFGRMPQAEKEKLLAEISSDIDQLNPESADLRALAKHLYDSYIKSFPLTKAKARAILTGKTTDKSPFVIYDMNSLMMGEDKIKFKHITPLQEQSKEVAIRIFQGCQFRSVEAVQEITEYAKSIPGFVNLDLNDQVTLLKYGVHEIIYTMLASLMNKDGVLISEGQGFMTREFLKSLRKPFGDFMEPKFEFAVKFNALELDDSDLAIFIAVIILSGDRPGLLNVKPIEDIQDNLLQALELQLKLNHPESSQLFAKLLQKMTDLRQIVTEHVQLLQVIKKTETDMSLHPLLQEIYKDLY

For experiment [4], the target named is Nuclear receptor subfamily 1 group I member 2 (Homo sapiens) (UniProt O75469). The experiment is described as follows: ATG_PXR_TRANS: Attagene TRANS-FACTORIAL HepG2 Assay for human Pregnane X Receptor (PXR) (AID 2283008; active = hit-call score of the fitted dose curve at least 0.9, where 1 is the maximum). The gist of the method: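 Transient HepG2 transfectants carrying multiplexed reporter transcription units; PXR activity read through a Gal4 chimera. 24 h exposure. RT-PCR/CE fluorescence; upward curve fit referenced to DMSO.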
Chain of Nuclear receptor subfamily 1 group I member 2 (Homo sapiens) (O75469 whole entry, looked up, the tested form may be a part): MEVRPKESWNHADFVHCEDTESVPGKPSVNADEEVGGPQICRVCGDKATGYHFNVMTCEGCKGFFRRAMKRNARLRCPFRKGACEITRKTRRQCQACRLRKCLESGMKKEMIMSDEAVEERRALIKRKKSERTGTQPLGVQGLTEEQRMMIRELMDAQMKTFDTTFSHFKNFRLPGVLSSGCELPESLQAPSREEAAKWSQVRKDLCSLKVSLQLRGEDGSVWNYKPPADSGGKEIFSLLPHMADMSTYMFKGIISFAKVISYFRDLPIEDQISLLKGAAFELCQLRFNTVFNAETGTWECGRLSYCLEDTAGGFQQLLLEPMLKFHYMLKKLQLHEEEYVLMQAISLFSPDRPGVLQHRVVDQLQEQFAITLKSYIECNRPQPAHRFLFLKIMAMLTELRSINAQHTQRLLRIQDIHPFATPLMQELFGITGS

For experiment [5], the target named is Retinoic acid receptor RXR-alpha (Homo sapiens) (UniProt P19793). The experiment is described as follows: ATG_RXRa_TRANS: Attagene TRANS-FACTORIAL HepG2 Assay for human Retinoid X Receptor alpha (RXRa) (AID 2283012; active = hit-call score of the fitted dose curve at least 0.9, where 1 is the maximum). In a few lines: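 Measures exogenous chimeric NR-GAL4 activity in transfected HepG2 liver cells after 24 h of dosing. Induced reporter mRNA was detected by RT-PCR with capillary electrophoresis, and gain of signal was analysed against DMSO.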
Chain of Retinoic acid receptor RXR-alpha (Homo sapiens) (P19793 whole entry, looked up, the tested form may be a part): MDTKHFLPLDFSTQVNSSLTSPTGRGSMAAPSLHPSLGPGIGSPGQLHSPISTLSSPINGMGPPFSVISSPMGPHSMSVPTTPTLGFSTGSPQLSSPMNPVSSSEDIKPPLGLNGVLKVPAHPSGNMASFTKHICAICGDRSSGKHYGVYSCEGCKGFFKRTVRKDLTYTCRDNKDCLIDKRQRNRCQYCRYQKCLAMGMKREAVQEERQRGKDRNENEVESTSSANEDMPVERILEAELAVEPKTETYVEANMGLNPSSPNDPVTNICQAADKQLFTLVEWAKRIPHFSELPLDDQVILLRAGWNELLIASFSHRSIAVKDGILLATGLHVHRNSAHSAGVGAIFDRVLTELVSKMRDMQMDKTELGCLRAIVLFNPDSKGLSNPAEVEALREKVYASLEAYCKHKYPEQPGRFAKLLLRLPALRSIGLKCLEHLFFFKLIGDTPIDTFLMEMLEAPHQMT

Experiment [6] concerns the target human Retinoid X Receptor beta (RXRb), RXRB (gene 6257) (UniProt P28702). The experiment is described as follows: ATG_RXRb_TRANS: Attagene TRANS-FACTORIAL HepG2 Assay for human Retinoid X Receptor beta (RXRb) (AID 2283013; active = hit-call score of the fitted dose curve at least 0.9, where 1 is the maximum). In a few lines:
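Chimeric receptor-Gal4 activity was assessed in transiently transfected human HepG2 cells after 24 h exposure. Transcripts from GAL4-UAS reporters were quantified by fluorescent RT-PCR and capillary electrophoresis, with DMSO as negative control and baseline.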

In experiment [7] the target is human Thyroid Receptor alpha (THRa1), THRA (gene 7067) (UniProt P10827). The experiment is described as follows: ATG_THRa1_TRANS: Attagene TRANS-FACTORIAL HepG2 Assay for human Thyroid Receptor alpha (THRa1) (AID 2283014; active = hit-call score of the fitted dose curve at least 0.9, where 1 is the maximum). In a few lines:
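Reporter transcript induction, read by capillary electrophoresis of 6-FAM-labelled RT-PCR products, reflects activity of a transfected THRa1-Gal4 fusion in HepG2 liver cells. Cells were dosed for 24 h; activity was fitted in the positive direction against DMSO.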

Read-out in experiment [8]: E-selectin (Homo sapiens) (UniProt P16581)
Description: BSK_3C_Eselectin: BioMAP Diversity Plus: 3C Assay for Eselectin Biomarker Activity (AID 2283015).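 As to outcome: cell surface E-selectin protein quantified by ELISA 24 h after dosing.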 Particulars: primary human endothelial cells (HUVEC); actives raise or lower the signal. The gist of the method:
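ELISA read-out of E-selectin on endothelial monolayers after 24 h chemical treatment. Human umbilical vein primary cells served as the system, with DMSO defining baseline activity for bidirectional fitting.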

Read-out in experiment [9]: Interleukin-1 alpha (IL1a), IL1A (gene 3552)
The experiment is described as follows: BSK_BE3C_IL1a: BioMAP Diversity Plus: BE3C Assay for Interleukin-1 alpha (IL1a) Biomarker Activity (AID 2283016). Particulars: primary human bronchial epithelial cells; actives raise or lower the signal. In a few lines:
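Signal from IL-1a ELISA, taken 24 h after chemical dosing of human bronchial epithelial cells, is compared with DMSO as baseline using bidirectional curve fitting.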

Read-out in experiment [10]: Monocyte Chemoattractant Protein-1 (MCP1), CCL2 (gene 6347)
The experiment is described as follows: BSK_3C_MCP1: BioMAP Diversity Plus: 3C Assay for Monocyte Chemoattractant Protein-1 (MCP1) Biomarker Activity (AID 2283017). Particulars: primary human endothelial cells (HUVEC); actives raise or lower the signal. In a few lines: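 ELISA read-out of MCP-1 from human umbilical vein endothelial cell cultures harvested 24 h post-dosing. Gain or loss of signal was fitted relative to DMSO.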

Read-out in experiment [11]: Monocyte Chemoattractant Protein-1 (MCP1), CCL2 (gene 6347)
The experiment is described as follows: BSK_4H_MCP1: BioMAP Diversity Plus: 4H Assay for Monocyte Chemoattractant Protein-1 (MCP1) Biomarker Activity (AID 2283018). Particulars: primary human endothelial cells (HUVEC); actives raise or lower the signal. The gist of the method:
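Endothelial cells from umbilical vein were treated with test chemical, then after 24 h MCP-1 levels were quantified by ELISA; endpoint values came from bidirectional fitting with DMSO as baseline of activity.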

Read-out in experiment [12]: Human Leukocyte Antigen - DR isotype (HLADR), HLA-DRA (gene 3122)
Description: BSK_3C_HLADR: BioMAP Diversity Plus: 3C Assay for Human Leukocyte Antigen - DR isotype (HLADR) Biomarker Activity (AID 2283019). To be noted: primary human endothelial cells (HUVEC); actives raise or lower the signal. The gist of the method: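 ELISA readout of surface HLA-DR on human umbilical vein endothelium, taken 24 h after chemical treatment. Gain- and loss-of-signal were both fitted relative to DMSO.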

Read-out in experiment [13]: Interleukin-8 (IL8), CXCL8 (gene 3576)
The experiment is described as follows: BSK_3C_IL8: BioMAP Diversity Plus: 3C Assay for Interleukin-8 (IL8) Biomarker Activity (AID 2283020). Particulars: primary human endothelial cells (HUVEC); actives raise or lower the signal. In a few lines: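 Endothelial primary cells of human umbilical vein origin are dosed with chemical; after 24 h the IL-8 biomarker is measured by ELISA, and concentration–response is fitted in both directions versus DMSO.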

Read-out in experiment [14]: Monokine induced gamma interferon (MIG), CXCL9 (gene 4283)
Description: BSK_3C_MIG: BioMAP Diversity Plus: 3C Assay for Monokine induced gamma interferon (MIG) Biomarker Activity (AID 2283021). Particulars: primary human endothelial cells (HUVEC); actives raise or lower the signal. In a few lines: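 Endothelial primary cells (human umbilical vein) are dosed with test chemical in the 3C system. MIG levels are measured by ELISA at 24 h and fitted in both directions relative to DMSO.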

For experiment [15], the target named is human Retinoic Acid Receptor gamma (RARg), RARG (gene 5916) (UniProt P13631). Description: ATG_RARg_TRANS: Attagene TRANS-FACTORIAL HepG2 Assay for human Retinoic Acid Receptor gamma (RARg) (AID 2283009; active = hit-call score of the fitted dose curve at least 0.9, where 1 is the maximum). The gist of the method: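 TRANS format measured activity of exogenous NR-GAL4 fusion (RARg) in transfected HepG2 liver cells after 24 h dosing. Induced reporter RNA was detected by RT-PCR/capillary electrophoresis fluorescence, analysed in the positive direction against DMSO.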
Chain of human Retinoic Acid Receptor gamma (RARg), RARG (gene 5916) (P13631 whole entry, looked up, the tested form may be a part): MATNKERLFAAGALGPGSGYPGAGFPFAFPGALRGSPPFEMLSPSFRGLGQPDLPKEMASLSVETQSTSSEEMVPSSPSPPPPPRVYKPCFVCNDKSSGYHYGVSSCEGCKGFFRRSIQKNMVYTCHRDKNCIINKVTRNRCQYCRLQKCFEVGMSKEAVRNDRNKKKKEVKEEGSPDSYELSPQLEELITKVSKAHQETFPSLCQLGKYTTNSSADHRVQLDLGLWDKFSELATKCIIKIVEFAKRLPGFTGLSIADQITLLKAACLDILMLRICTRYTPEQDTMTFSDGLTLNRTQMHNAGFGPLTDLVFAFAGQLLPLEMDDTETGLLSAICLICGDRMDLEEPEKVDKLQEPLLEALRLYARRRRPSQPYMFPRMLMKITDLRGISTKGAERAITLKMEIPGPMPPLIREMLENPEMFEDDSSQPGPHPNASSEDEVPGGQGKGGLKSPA

Experiment [16] can be described thus: BSK_3C_Proliferation: Cell Proliferation Assessment in the BioMAP Diversity Plus: 3C Assay (AID 2283006).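 As to AC50: potency may reflect either rise or fall in cell number versus DMSO.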 Particulars: primary human endothelial cells (HUVEC). In a few lines: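 Cells (human umbilical vein endothelial, sub-confluent) receive test chemical; after 48 h they are fixed in 10% trichloroacetic acid, stained with 0.1% SRB and read at 560 nm. Activity is referenced to DMSO, fitting increases and decreases.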

In experiment [17] the target is human Retinoic Acid Receptor beta (RARb), RARB (gene 5915) (UniProt P10826). Description: ATG_RARb_TRANS: Attagene TRANS-FACTORIAL HepG2 Assay for human Retinoic Acid Receptor beta (AID 2283004; active = hit-call score of the fitted dose curve at least 0.9, where 1 is the maximum). In a few lines: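 Transient transfection of HepG2 with multiple reporter units → chemical dosing, 24 h → total RNA isolation → RT with oligo(dT) → reporter-specific PCR, 6-FAM primer extension, HpaI digest → capillary electrophoresis. Positive direction vs DMSO control.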

The target of experiment [18] is Retinoic acid receptor alpha (Homo sapiens) (UniProt P10276). The experiment is described as follows: ATG_RARa_TRANS: Attagene TRANS-FACTORIAL HepG2 Assay for human Retinoic Acid Receptor alpha (RARa) (AID 2283005; active = hit-call score of the fitted dose curve at least 0.9, where 1 is the maximum). The gist of the method: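 Reporter transcripts, measured by RT-PCR with fluorescent labeling and capillary electrophoresis after 24 h dosing, reflect activity of an exogenous human RARa–GAL4 fusion in transiently transfected HepG2. Fitted for increase relative to DMSO.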
Chain of Retinoic acid receptor alpha (Homo sapiens) (P10276 whole entry, looked up, the tested form may be a part): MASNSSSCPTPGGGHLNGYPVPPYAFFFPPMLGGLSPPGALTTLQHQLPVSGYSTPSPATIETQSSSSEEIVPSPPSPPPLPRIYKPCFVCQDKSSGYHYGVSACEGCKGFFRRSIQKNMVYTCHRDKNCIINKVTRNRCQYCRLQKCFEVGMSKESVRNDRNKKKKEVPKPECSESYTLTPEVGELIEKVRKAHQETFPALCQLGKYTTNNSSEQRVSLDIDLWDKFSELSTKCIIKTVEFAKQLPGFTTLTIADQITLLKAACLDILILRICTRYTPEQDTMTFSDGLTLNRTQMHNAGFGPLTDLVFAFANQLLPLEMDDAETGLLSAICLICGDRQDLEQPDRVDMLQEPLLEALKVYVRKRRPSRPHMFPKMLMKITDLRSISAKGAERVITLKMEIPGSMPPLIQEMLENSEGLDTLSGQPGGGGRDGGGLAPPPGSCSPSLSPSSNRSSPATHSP

Experiment [19] has as its target human RAR-related Orphan Receptor beta (RORb), RORB (gene 6096) (UniProt Q92753). Description: ATG_RORb_TRANS: Attagene TRANS-FACTORIAL HepG2 Assay for human RAR-related Orphan Receptor beta (RORb) (AID 2283010; active = hit-call score of the fitted dose curve at least 0.9, where 1 is the maximum). In a few lines:
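Transfect HepG2 with multiple GAL4-UAS reporter transcription units; dose chemicals for 24 h; isolate RNA, reverse-transcribe and PCR-amplify reporter sequences; label, digest and resolve fragments by capillary electrophoresis; fit increases relative to DMSO.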

Chain of human Retinoid X Receptor beta (RXRb), RXRB (gene 6257) (P28702 whole entry, looked up, the tested form may be a part): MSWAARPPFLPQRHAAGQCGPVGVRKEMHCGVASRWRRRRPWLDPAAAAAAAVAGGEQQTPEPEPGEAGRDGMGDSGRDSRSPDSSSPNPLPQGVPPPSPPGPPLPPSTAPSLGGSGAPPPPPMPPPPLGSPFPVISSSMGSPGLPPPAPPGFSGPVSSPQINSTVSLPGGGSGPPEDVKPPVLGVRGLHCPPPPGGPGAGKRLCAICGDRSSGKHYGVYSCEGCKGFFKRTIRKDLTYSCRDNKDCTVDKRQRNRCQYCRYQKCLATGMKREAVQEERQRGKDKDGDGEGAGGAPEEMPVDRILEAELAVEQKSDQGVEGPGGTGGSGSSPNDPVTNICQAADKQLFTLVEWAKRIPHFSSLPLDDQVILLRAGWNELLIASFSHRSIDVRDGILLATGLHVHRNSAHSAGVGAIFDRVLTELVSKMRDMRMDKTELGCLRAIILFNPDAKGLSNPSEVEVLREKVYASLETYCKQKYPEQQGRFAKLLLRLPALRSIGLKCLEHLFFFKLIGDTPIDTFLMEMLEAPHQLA
Chain of E-selectin (Homo sapiens) (P16581 whole entry, looked up): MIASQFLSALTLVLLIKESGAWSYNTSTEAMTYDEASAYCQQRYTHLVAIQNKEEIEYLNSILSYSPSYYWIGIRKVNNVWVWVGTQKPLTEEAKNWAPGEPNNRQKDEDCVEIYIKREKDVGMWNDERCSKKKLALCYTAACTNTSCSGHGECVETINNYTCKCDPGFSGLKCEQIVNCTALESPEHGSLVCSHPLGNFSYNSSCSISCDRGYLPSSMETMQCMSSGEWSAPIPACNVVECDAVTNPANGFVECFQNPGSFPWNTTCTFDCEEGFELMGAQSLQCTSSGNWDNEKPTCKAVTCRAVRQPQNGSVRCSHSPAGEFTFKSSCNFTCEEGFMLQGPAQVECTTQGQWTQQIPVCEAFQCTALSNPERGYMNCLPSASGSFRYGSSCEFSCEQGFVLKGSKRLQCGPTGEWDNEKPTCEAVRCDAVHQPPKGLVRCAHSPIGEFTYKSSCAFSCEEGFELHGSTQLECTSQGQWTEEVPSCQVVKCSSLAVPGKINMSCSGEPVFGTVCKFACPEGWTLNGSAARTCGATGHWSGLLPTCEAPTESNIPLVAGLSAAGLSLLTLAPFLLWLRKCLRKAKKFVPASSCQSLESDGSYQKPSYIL
Chain of human Thyroid Receptor alpha (THRa1), THRA (gene 7067) (P10827 whole entry, looked up, the tested form may be a part): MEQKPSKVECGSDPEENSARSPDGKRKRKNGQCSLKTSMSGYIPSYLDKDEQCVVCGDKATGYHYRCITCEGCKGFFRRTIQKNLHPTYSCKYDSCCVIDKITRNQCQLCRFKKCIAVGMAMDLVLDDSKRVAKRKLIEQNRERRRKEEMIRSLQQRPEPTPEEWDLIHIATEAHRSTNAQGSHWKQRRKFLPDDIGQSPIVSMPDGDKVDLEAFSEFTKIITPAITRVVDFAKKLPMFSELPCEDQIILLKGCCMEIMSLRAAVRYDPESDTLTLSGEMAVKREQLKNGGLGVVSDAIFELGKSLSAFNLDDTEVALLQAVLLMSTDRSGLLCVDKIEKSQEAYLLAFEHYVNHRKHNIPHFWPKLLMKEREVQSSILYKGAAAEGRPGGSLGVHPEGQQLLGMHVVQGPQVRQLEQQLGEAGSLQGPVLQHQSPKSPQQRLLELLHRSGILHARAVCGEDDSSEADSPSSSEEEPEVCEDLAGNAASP
Chain of human Peroxisome Proliferator-activated Receptor alpha (PPARa), PPARA (gene 5465) (Q07869 whole entry, looked up, the tested form may be a part): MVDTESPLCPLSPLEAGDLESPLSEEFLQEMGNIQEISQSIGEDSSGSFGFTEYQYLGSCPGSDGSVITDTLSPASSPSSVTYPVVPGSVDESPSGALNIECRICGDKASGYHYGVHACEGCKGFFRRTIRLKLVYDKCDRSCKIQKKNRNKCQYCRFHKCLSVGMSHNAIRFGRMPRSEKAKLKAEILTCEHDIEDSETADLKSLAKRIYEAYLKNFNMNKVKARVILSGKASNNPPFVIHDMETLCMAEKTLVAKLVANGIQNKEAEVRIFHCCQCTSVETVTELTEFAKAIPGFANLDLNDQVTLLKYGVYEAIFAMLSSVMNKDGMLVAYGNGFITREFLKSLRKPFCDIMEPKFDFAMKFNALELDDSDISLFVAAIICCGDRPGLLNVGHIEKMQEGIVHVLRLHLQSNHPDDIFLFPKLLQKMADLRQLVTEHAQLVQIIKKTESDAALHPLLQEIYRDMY
Chain of human RAR-related Orphan Receptor beta (RORb), RORB (gene 6096) (Q92753 whole entry, looked up, the tested form may be a part): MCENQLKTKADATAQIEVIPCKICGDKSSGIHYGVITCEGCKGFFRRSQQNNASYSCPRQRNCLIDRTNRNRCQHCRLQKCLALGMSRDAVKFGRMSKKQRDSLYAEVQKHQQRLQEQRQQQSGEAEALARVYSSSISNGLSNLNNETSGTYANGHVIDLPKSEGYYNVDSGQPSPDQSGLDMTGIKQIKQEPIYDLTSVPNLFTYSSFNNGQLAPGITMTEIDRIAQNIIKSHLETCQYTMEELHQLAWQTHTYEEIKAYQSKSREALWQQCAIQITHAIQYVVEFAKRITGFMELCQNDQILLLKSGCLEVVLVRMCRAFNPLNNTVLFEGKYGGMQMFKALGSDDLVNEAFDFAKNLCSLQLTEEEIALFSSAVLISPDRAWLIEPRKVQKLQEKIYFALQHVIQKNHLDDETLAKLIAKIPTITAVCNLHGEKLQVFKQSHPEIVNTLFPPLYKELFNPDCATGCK

For the compound `O=[N+]([O-])c1ccc(Oc2ccc(Cl)cc2Cl)cc1`, the result in experiment [1], in experiment [2], in [5], in [6], in [7] and in experiment [9] was inactive. Also, the result in [14] was inactive. Besides, the AC50 in experiment [3] is 14.3 µM (active); in [4], 9.58 µM (active); in experiment [8] it was 20 µM (active); in experiment [10], 27.8 µM (active); in experiment [11], 10.3 µM (active); in experiment [12] it was 30.5 µM (active). Further, the AC50 in experiment [13] is 20 µM (active).

Consider `Cc1cc(N=Nc2ccccc2C)ccc1N`, for which the call in experiment [1], in experiment [2], in [15], in [5], in experiment [6] and in [7] was inactive. In addition, the result in experiment [8], in experiment [9], in experiment [11] and in experiment [14] was inactive. For the same compound, the AC50 in experiment [3] is 18.3 µM (active); in [4], 20.7 µM (active); in experiment [10], 10.8 µM (active); in [12], 27.5 µM (active); in experiment [13], 20 µM (active).

`Nc1ccc([N+](=O)[O-])cc1`: the result in [1], in experiment [2], in [4], in [5], in experiment [6] and in experiment [7] was inactive. Further, the outcome in experiment [8], in experiment [9], in experiment [10], in experiment [11], in experiment [12] and in experiment [13] was inactive. Also, in [14], the result was inactive.

Regarding `CC(C)COC(=O)c1ccccc1C(=O)OCC(C)C`, the outcome in [1], in experiment [2], in experiment [5], in experiment [9] and in experiment [14] was inactive. Further, the AC50 in experiment [16] was 28.6 µM (active); in experiment [3] it was 44.6 µM (active); in experiment [6], 43.6 µM (active); in experiment [8] it was 28.8 µM (active); in experiment [10], 37 µM (active); in [11], 20 µM (active). The values for the AC50 in experiment [12] and in [13] were 32.3 µM (active) and 31.5 µM (active), respectively.

As to `O=P(OCCCl)(OCCCl)OCCCl`, the result in experiment [2], in experiment [17], in experiment [18], in [3], in experiment [4] and in experiment [15] was inactive. Also, the call in experiment [7], in experiment [8], in experiment [9], in [10], in experiment [11] and in experiment [12] was inactive. Besides, the outcome in experiment [13] and in experiment [14] was inactive.

As for `CCC(C)c1ccc(O)cc1` (configuration not stated), the compound was called inactive in experiment [1], in experiment [2], in experiment [16], in [4], in experiment [8] and in experiment [9]. Besides, the result in experiment [10], in experiment [11], in [12], in experiment [13] and in experiment [14] was inactive. In addition, the AC50 in experiment [6] was 100 µM (active).

For `CCC12COCN1COC2`, the compound was called inactive in experiment [1], in [2], in experiment [4], in experiment [19], in [5] and in experiment [8]. Besides, the result in experiment [9], in experiment [10], in experiment [11], in experiment [12], in experiment [13] and in experiment [14] was inactive.

In the case of `CCCCOC(=O)c1ccccc1C(=O)OCc1ccccc1`, the compound was called inactive in [1], in experiment [2], in [4], in experiment [5], in experiment [6] and in experiment [8]. In addition, the outcome in [9], in [10], in experiment [12], in experiment [13] and in experiment [14] was inactive. Further, the AC50 in experiment [16] was 14.4 µM (active); in experiment [11] it was 11.8 µM (active).

With `c1ccc(C2CO2)cc1` (configuration not stated), the compound was classed as inactive in experiment [1], in experiment [2], in experiment [16], in experiment [3], in experiment [8] and in experiment [9]. For the same compound, the result in experiment [10], in experiment [11], in [12], in experiment [13] and in experiment [14] was inactive.

For the origin of these results see PubChem BioAssay (EPA / NIEHS).
